Compounds without any hit were thinned out: in the full panel of roughly 83,000, 20% have a hit.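 Compound tested at a single concentration for 48 hours in 96-well plates; a percent growth value below 10 was scored as active.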 Unmarked numbers belong to inactive results. Active and inactive are the calls of the source.

The test system of this assay is LOX IMVI melanoma. Put plainly: NCI-60 one-dose screen, 48 h (100 = growth as untreated, 0 = no growth, -100 = all killed). The note with it: 10 µM unless noted. The procedure: Growth inhibition of the LOX IMVI human tumor cell line is measured as a screen for anti-cancer activity. Cells are grown in 96 well plates and exposed to the test compound for 48 hours. Compounds are tested at a single concentration, which is 10^-5 M for most compounds. The reported endpoint is percent growth (GI% or GIPRCNT), where numbers from 0 - 100% represent growth inhibition, and numbers from -100% - 0 represent cell death. For example, a value of 40 represents 60% growth inhibition. A value of 0 means no net growth occurred over the course of the experiment. A value of -40 indicates 40% of cells at the beginning of the experiment died by the end of the experiment. A value of -100 means all cells are dead at the end of the experiment.
NCI-60 Human Tumor Cell Lines Screen was performed using the standard one-dose NCI protocol, which is described in more detail at https://dtp.cancer.gov/discovery_development/nci-60/default.htm.
Compounds with GIPRCNT values below 10 were considered active. Activity score was based on GIPRCNT using the following formula: […]
Score is 0 for GIPRCNT values of 100 or above, 50 for GIPRCNT values of 0, and 100 for GIPRCNT values of -100.
Take `COc1cc2c(cc1-c1c(C)noc1C)ncc1nc(CN3CCOCC3)n([C@H](C)COC(F)F)c12`: the growth is 12.1%.
The same measure for `CC(C)c1ccc2c(c1)CC[C@H]1[C@](C)(C(=O)OCC#CCN3CCCC3)CCC[C@]21C`: 91.1%.
As for `O=C1C=C(SCCO)C(=O)c2ccccc21`, the growth was -57.5% (active).
For `c1csc(-c2cn3nc(-c4c[nH]c5ccccc45)sc3n2)c1`, the growth was 28.8%.
As for `O=C(/C=C/c1cccc(Oc2ccccc2)c1)c1ccc(Nc2nc(Nc3ccc(F)cc3)nc(Nc3ccc(Cl)cc3)n2)cc1`, the growth was 108%.
For the compound `COc1cc2c(c(OC)c1OC)C(=O)CC(c1cccc(C(=O)Nc3ccc(C#N)cc3)c1)O2` (stereo not given), the growth is 79.6%.
The same measure for `COC(=O)/C=C1/SC(=Nc2ccc(F)cc2)N(CCc2c[nH]c3ccc(O)cc23)C1=O`: -10.7% (active); for `Cn1c(=O)c2[nH]c(SC/C(=N/O)c3ccc(Br)cc3)nc2n(C)c1=O`: 36.9%.
For `O=C(/C=C/c1ccccc1Cl)c1cccc(OCCCCOc2cccc(C(=O)/C=C/c3ccccc3Cl)c2)c1`, the growth is 102%.
On to `C=C1C(=O)O[C@H]2[C@H]1CC/C(COC(=O)NCc1ccc(Cn3c(=O)sn(-c4ccc(I)cc4)c3=O)cc1)=C\CC[C@@]1(C)O[C@@H]21`, for which the growth is 69.4%.
`CS(=O)(=O)Nc1cc(-c2ccc3ncnc(Nc4ccc(F)c(Cl)c4)c3c2)ccc1Cl`: the growth was 37.9%.
Consider `Nc1nc(N(Cc2ccccc2)c2ccccc2)c2cn[nH]c2n1`, for which the growth is 53%.
The result for `CCOC(=O)c1nnn(-c2no[n+]([O-])c2-c2ccc(OC)cc2)c1COc1cccc2cccnc12` reads -43.1% (active).
Turning to `COc1ccc(C2CC(n3ccnc3)c3cc(OC)c(OC)c(OC)c32)cc1O` (stereo not given), the growth was 86.4%.
The same measure for `COc1cc(/C=C/c2cn[nH]c2-c2ccc(C)cc2)cc(OC)c1OC`: 40.6%; for `Cc1nc(N/N=C/c2cn(-c3ccccc3)nc2-c2cc3ccccc3oc2=O)sc1N=Nc1ccccc1`: 89.5%.
The result for `COC(=O)[C@@]1(C)CC[C@]2(C)CC[C@]3(C)C4=CC=C5C(=CC(=O)C(O)=C5C)[C@]4(C)[C@@H](O)C[C@@]3(C)[C@@H]2C1` reads -56.3% (active); that for `CCCC(O)Cn1ncc(C(=O)OCC)c1NC(=O)NCc1cccc(C(F)(F)F)c1` (stereo not given), 87.5%; that for `Nc1c(C(=O)Nc2cccc3ncccc23)sc2nc3c(cc12)CN(Cc1ccccc1)CC3`, 88.6%.
As for `O=C1O[C@@H](c2ccccc2Cl)[C@@H]2c3cc4c(cc3CCN12)OCO4`, the growth is 99.5%.
The result for `CC(=O)c1sc(-c2ccc(F)cc2)cc1O` reads 97.4%.
Consider `N#Cc1nn(-c2cc(=O)[nH]c3ccc(Br)cc23)c(N)c1C#N`, for which the growth is 102%.
As to `C/C(=N\Nc1ccccc1)c1ccc(NC2=CC(=O)c3ccccc3C2=O)cc1`, the growth was 21.4%.
The result for `CN(C)c1ccc(/C=C2\C=C(c3nc4ccccc4s3)OC2=O)cc1` reads 91%; that for `O=C1/C(=C/c2ccc(Cl)cc2)CN(C(=O)C(Cl)Cl)C/C1=C\c1ccc(Cl)cc1`, -93.1% (active); that for `COc1ccc(Oc2ccc(/C=C/C(=O)c3ccc(OC)c(OC)c3)cc2)cc1`, 53.7%.
As to `COc1ccc(N=C2NN=C(c3c[nH]c4ccccc34)CS2)cc1OC`, the growth was 45.1%.
Consider `O=C(Nc1ccc(Nc2ccncc2)cc1)c1ccc(Nc2ccnc3ccc([N+](=O)[O-])cc23)cc1`, for which the growth was 90.6%.
Turning to `CCCc1cc(=O)oc2c(C(=O)CC(C)C)c(O)c(CC=C(C)C)c(O)c12`, the growth was 33.8%.
For the compound `O=C1/C(=C/c2ccccn2)SC(=S)N1N1CCOCC1`, the growth is 97.8%.
The result for `COC12C=C/C(=C(/C(=O)OCCSc3ccnn3C)C(=O)CCCCCCCCC3(OC)C=C/C(=C(/C(=O)OCCSc4ccnn4C)C(=O)CCCCCCCC1)O3)O2` reads -68.6% (active); that for `COc1cc(/C=C/C(=O)N2CCN(C(=O)c3cc(OC)c(OC)c(OC)c3)CC2)ccc1OCCCOc1cc2c(cc1OC)C(=O)N1CCC[C@H]1C=N2`, 1.38% (active).
On to `COC(=O)c1c(C)nc(C)c2c1C(=O)C=C(NCc1ccccc1)C2=O`, for which the growth was 61.7%.
The result for `Cc1ccc2nc(-c3ccc(C(=O)N/N=C/c4ccc([N+](=O)[O-])cc4)cc3)[nH]c2c1` reads 98.8%; that for `CCCN(CCSSCCNc1nc(N(C)O)nc(N(C)O)n1)c1nc(N(C)O)nc(N(C)O)n1`, 70.7%; that for `COc1cc(O)c2c(=O)c3c(CC=C(C)C)cc(OC)c(O)c3oc2c1`, 40.3%.
The result for `Cc1ccc(NC(=O)c2cc3ccccc3cc2O)c(C)c1` reads 88%.
The result for `Clc1ccc(-c2cc(-c3ccccc3)nc(N3CCN(CCCNc4ccnc5cc(Cl)ccc45)CC3)n2)cc1` reads -95.5% (active); that for `N#Cc1ccccc1-c1ccc(CN2C(=O)S/C(=C\c3ccc(Br)cc3)C2=O)cc1`, 101%; that for `O=C(Oc1ccc2c(c1)sc1nc(-c3ccccc3)[nH]c(=O)c12)C(F)(F)F`, 18.8%.

Source of the values: PubChem BioAssay (NCI).
